Test results reported in PubChem BioAssay (NCATS).
Inconclusive results are not listed. Unmarked numbers belong to inactive results. The call rests on the fitted dose curve; in most records, active means well fitted curve in the direction sought with a large enough effect; inconclusive means small, poorly fitted or top-dose-only effect, or another doubt; inactive means no such curve, though single readings can be large; an effect the other way counts as inactive or inconclusive.

Test system: not listed separately
Assay: qHTS to identify inhibitors of the type 1 interferon - major histocompatibility complex class I in skeletal muscle: primary screen against the NCATS Mechanism Interrogation Plate v5.0 (MIPE) Libary (AID 1347411);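 further: plate controls were vehicle for no effect and reference inhibitor for full effect; nearly all actives have a fitted effect of over 65% in size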
Conditions: iHSKM cells + IFN-b, HiBiT-tagged MHC-I luminescence, 24 h; series mostly up to 45.8 µM; activity change, negative = inhibition: at the top concentration
In short: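 HLA-B HiBit myoblasts, dexamethasone-free medium + 4 ng/ml IFN-b, 24 h compound, 11-pt 1:3 from 46 uM final. Readout: Nano-Glo HiBiT lytic luminescence after 10 min lysis, RT.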
With `COc1ccc2[nH]c(S(=O)Cc3ncc(C)c(OC)c3C)nc2n1` (configuration not stated) the “activity change, negative = inhibition” value was -10.4%.
With `Cn1c(=O)c2c(ncn2CC2OCCO2)n(C)c1=O` the “activity change, negative = inhibition” value was 9%.
With `CCCCN(CCCC)CC(O)c1cc(Cl)cc2c1-c1ccc(Cl)cc1/C2=C/c1ccc(Cl)cc1` (configuration not stated) the “activity change, negative = inhibition” value was 1.48%.
For `CC(C)c1c(C(=O)Nc2ccccc2)c(-c2ccccc2)c(-c2ccc(F)cc2)n1CC[C@@H](O)C[C@@H](O)CC(=O)O`, the “activity change, negative = inhibition” value was -4.59% [at 15.5 µM].
With `C[C@H]1O[C@@H](n2cc(F)c(=O)[nH]c2=O)[C@H](O)[C@@H]1O` the “activity change, negative = inhibition” value was 10.3%.
In the case of `NC(=O)c1ncn([C@@H]2O[C@H](CO)[C@@H](O)[C@H]2O)c1N`, the “activity change, negative = inhibition” value is reported as 2.87%.
For `OC[C@H]1O[C@@H](O[C@@H]2[C@@H](CO)O[C@](O)(CO)[C@H]2O)[C@H](O)[C@@H](O)[C@H]1O`, the “activity change, negative = inhibition” value was -0.674%.

Molecular target: Protein phosphatase 1D (Homo sapiens) (UniProt O15297)
Sequence (O15297 whole entry, looked up): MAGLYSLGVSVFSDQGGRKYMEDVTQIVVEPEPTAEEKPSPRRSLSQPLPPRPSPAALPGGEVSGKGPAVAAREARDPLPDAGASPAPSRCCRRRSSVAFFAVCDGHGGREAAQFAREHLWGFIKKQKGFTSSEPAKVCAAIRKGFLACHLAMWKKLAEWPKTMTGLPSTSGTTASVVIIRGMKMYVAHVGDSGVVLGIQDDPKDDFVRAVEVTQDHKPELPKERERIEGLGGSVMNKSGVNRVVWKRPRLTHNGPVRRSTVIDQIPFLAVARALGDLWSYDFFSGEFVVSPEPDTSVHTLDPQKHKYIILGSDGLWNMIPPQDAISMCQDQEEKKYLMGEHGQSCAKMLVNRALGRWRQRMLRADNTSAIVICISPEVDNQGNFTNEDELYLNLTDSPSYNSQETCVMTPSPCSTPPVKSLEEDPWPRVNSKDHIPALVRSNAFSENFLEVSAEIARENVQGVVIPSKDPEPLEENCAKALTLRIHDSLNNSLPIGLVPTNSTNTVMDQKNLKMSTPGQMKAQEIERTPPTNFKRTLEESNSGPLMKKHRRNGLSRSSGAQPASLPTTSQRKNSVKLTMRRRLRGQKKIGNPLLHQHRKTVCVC
Assay: RapidFire Mass Spectrometry qHTS Assay for Modulators of WT P53-Induced Phosphatase 1 (WIP1) (AID 1347424);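 further: amount of dephosphorylated VEPPL-S-QETFS peptide product formed by WIP1; plate controls were DMSO wells for no effect and GSK830371 inhibitor control at 10 µM for full effect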
Conditions: WIP1 dephosphorylation of phosphopeptide, RapidFire MS; series mostly up to 63 µM; activity change, negative = inhibition: at the top concentration
In short: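 Mass-spectrometric measurement of dephosphorylated peptide after a 5 min room-temperature reaction of 10 nM WIP1 with 2 uM phosphopeptide, following 1 h compound preincubation in 30 mM MgCl2 buffer.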
With `CNCC(O)c1ccc(O)c(O)c1` (configuration not stated) the “activity change, negative = inhibition” value was -5.55%.
In the case of `CN1CCC[C@@H]1Cc1c[nH]c2ccc(CCS(=O)(=O)c3ccccc3)cc12`, the “activity change, negative = inhibition” value is reported as 5.66%.
For `CSc1ccc2c(c1)C(N1CCN(C)CC1)Cc1ccccc1S2` (configuration not stated), the “activity change, negative = inhibition” value was 52.2%.
In the case of `C[C@H](NC(CCc1ccccc1)C(=O)O)C(=O)N1CCC[C@H]1C(=O)O` (some centres not stated), the “activity change, negative = inhibition” value is reported as 0.585%.
In the case of `NC(=O)NC(=O)Cc1ccccc1`, the “activity change, negative = inhibition” value is reported as 0.352%.
`C[C@@H]1CC[C@@]2(OC1)O[C@H]1C[C@H]3[C@@H]4CC[C@H]5C[C@@H](O)CC[C@]5(C)[C@H]4CC(=O)[C@]3(C)[C@H]1[C@@H]2C` gave an activity change, negative = inhibition of 12.5% [at 6.17 µM].
With `CNCCCC1c2ccccc2C=Cc2ccccc21` the “activity change, negative = inhibition” value was 17.6%.
In the case of `O=C1NC(=O)[C@@]2(CCOc3ccc(F)cc32)N1`, the “activity change, negative = inhibition” value is reported as -4.76%.
With `O=C(O)c1ccccc1-c1ccc(C(F)(F)F)cc1` the “activity change, negative = inhibition” value was -1.94%.
With `CC(=O)c1ccc2c(c1)N(CCCN(C)C)c1ccccc1S2` the “activity change, negative = inhibition” value was 0%.
In the case of `CN(C)CCCO[C@@H]1[C@H]2OC(C)(C)O[C@H]2O[C@@H]1C(O)CO` (some centres not stated), the “activity change, negative = inhibition” value is reported as -4.26%.
For `COc1ccc2[nH]c(S(=O)Cc3ncc(C)c(OC)c3C)nc2n1` (configuration not stated), the “activity change, negative = inhibition” value was 0.709%.
With `OCCN1CCN(CCCN2c3ccccc3Sc3ccc(Cl)cc32)CC1` the “activity change, negative = inhibition” value was 36.3%.
With `CN(C)CCCN1c2ccccc2Sc2ccc(Cl)cc21` the “activity change, negative = inhibition” value was 58.2%.
With `Cn1c(=O)c2c(ncn2CC2OCCO2)n(C)c1=O` the “activity change, negative = inhibition” value was 1.09%.
In the case of `CCCCN(CCCC)CC(O)c1cc(Cl)cc2c1-c1ccc(Cl)cc1/C2=C/c1ccc(Cl)cc1` (configuration not stated), the “activity change, negative = inhibition” value is reported as 30%.
In the case of `CN1CCN(C2Cc3ccccc3Sc3ccc(Cl)cc32)CC1` (configuration not stated), the “activity change, negative = inhibition” value is reported as 36.3%.
In the case of `CCCCc1ncc(/C=C(\Cc2cccs2)C(=O)O)n1Cc1ccc(C(=O)O)cc1`, the “activity change, negative = inhibition” value is reported as -11.4%.
For `CNCCC(Oc1ccc(C(F)(F)F)cc1)c1ccccc1` (configuration not stated), the “activity change, negative = inhibition” value was 54.1%.
With `CC(C)c1c(C(=O)Nc2ccccc2)c(-c2ccccc2)c(-c2ccc(F)cc2)n1CC[C@@H](O)C[C@@H](O)CC(=O)O` the “activity change, negative = inhibition” value was 11.7%.
In the case of `C[C@H]1O[C@@H](n2cc(F)c(=O)[nH]c2=O)[C@H](O)[C@@H]1O`, the “activity change, negative = inhibition” value is reported as -0.31%.
With `CCCCCCCCCCCCCCCC(=O)NCCO` the “activity change, negative = inhibition” value was 11.8%.
With `NC(=O)c1ncn([C@@H]2O[C@H](CO)[C@@H](O)[C@H]2O)c1N` the “activity change, negative = inhibition” value was 1.81%.
For `NC1[C@H]2CN(c3nc4c(cc3F)c(=O)c(C(=O)O)cn4-c3ccc(F)cc3F)C[C@@H]12` (some centres not stated), the “activity change, negative = inhibition” value was 10.7%.
In the case of `OC[C@H]1O[C@@H](O[C@@H]2[C@@H](CO)O[C@](O)(CO)[C@H]2O)[C@H](O)[C@@H](O)[C@H]1O`, the “activity change, negative = inhibition” value is reported as -2.59%.
In the case of `NC1CCN(c2cccc(Cl)n2)CC1`, the “activity change, negative = inhibition” value is reported as 15.9%.
For `CCN(CC)CCNC(=O)c1c(C)[nH]c(/C=C2\C(=O)Nc3ccc(F)cc32)c1C`, the “activity change, negative = inhibition” value was 36.3%.
In the case of `CN(C)CCCN1c2ccccc2CCc2ccccc21`, the “activity change, negative = inhibition” value is reported as 12.7%.
With `N[C@H](C(=O)O)c1ccc(O)cc1` the “activity change, negative = inhibition” value was 1.48% [at 26.6 µM].
In the case of `CC1=C(CC(=O)O)c2cc(F)ccc2/C1=C\c1ccc(S(C)=O)cc1` (configuration not stated), the “activity change, negative = inhibition” value is reported as 1.84%.
For `CSc1ccc2c(c1)N(CCC1CCCCN1C)c1ccccc1S2` (configuration not stated), the “activity change, negative = inhibition” value was 61.6%.

Molecular target: Protein phosphatase 1D (Homo sapiens) (UniProt O15297)
Assay: Rhodamine-PBP qHTS Assay for Modulators of WT P53-Induced Phosphatase 1 (WIP1) (AID 1347425); further: % of control where 0% means no effect
Conditions: recombinant WIP1, Rhodamine-PBP phosphate fluorescence, real-time; series mostly up to 57.5 µM; activity change, negative = inhibition: at the top concentration
In short: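 5 nM WIP1 + 10 uM Rh-PBP, 50 mM Tris pH 7.5, 30 mM MgCl2, 1 mM TCEP, 0.1 mM EGTA, BSA; cpds pinned, 1 hr RT; + 10 uM phosphopeptide; fluorescence 1-min reads x 11 min; delta = f1 - f0.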
With `CNCC(O)c1ccc(O)c(O)c1` (configuration not stated) the “activity change, negative = inhibition” value was 2.48%.
In the case of `CN1CCC[C@@H]1Cc1c[nH]c2ccc(CCS(=O)(=O)c3ccccc3)cc12`, the “activity change, negative = inhibition” value is reported as 17.5%.
For `C[C@H](NC(CCc1ccccc1)C(=O)O)C(=O)N1CCC[C@H]1C(=O)O` (some centres not stated), the “activity change, negative = inhibition” value was 15.1%.
For `NC(=O)NC(=O)Cc1ccccc1`, the “activity change, negative = inhibition” value was -2.09%.
Molecule `C[C@@H]1CC[C@@]2(OC1)O[C@H]1C[C@H]3[C@@H]4CC[C@H]5C[C@@H](O)CC[C@]5(C)[C@H]4CC(=O)[C@]3(C)[C@H]1[C@@H]2C` has an activity change, negative = inhibition of 1.62% [at 4.81 µM].
With `CNCCCC1c2ccccc2C=Cc2ccccc21` the “activity change, negative = inhibition” value was 23.1%.
In the case of `O=C1NC(=O)[C@@]2(CCOc3ccc(F)cc32)N1`, the “activity change, negative = inhibition” value is reported as 7.29%.
With `C=Cc1c(C)c2cc3[nH]c(cc4nc(cc5nc(cc1[nH]2)C(C)=C5CCC(=O)O)C(CCC(=O)O)=C4C)c(C)c3C=C` the “activity change, negative = inhibition” value was -20.9%.
With `O=C(O)c1ccccc1-c1ccc(C(F)(F)F)cc1` the “activity change, negative = inhibition” value was 3.19%.
For `CC(=O)c1ccc2c(c1)N(CCCN(C)C)c1ccccc1S2`, the “activity change, negative = inhibition” value was 9.51%.
For `CN(C)CCCO[C@@H]1[C@H]2OC(C)(C)O[C@H]2O[C@@H]1C(O)CO` (some centres not stated), the “activity change, negative = inhibition” value was 11%.
In the case of `COc1ccc2[nH]c(S(=O)Cc3ncc(C)c(OC)c3C)nc2n1` (configuration not stated), the “activity change, negative = inhibition” value is reported as 9.01%.
For `OCCN1CCN(CCCN2c3ccccc3Sc3ccc(Cl)cc32)CC1`, the “activity change, negative = inhibition” value was 13.9%.
With `CN(C)CCCN1c2ccccc2Sc2ccc(Cl)cc21` the “activity change, negative = inhibition” value was 4.56%.
In the case of `Cn1c(=O)c2c(ncn2CC2OCCO2)n(C)c1=O`, the “activity change, negative = inhibition” value is reported as 11%.
With `CNCCC(Oc1ccc(C(F)(F)F)cc1)c1ccccc1` (configuration not stated) the “activity change, negative = inhibition” value was 15.8%.
With `CC(C)c1c(C(=O)Nc2ccccc2)c(-c2ccccc2)c(-c2ccc(F)cc2)n1CC[C@@H](O)C[C@@H](O)CC(=O)O` the “activity change, negative = inhibition” value was -7.11%.
For `C[C@H]1O[C@@H](n2cc(F)c(=O)[nH]c2=O)[C@H](O)[C@@H]1O`, the “activity change, negative = inhibition” value was 12.3%.
In the case of `CCCCCCCCCCCCCCCC(=O)NCCO`, the “activity change, negative = inhibition” value is reported as 3.63%.
In the case of `NC(=O)c1ncn([C@@H]2O[C@H](CO)[C@@H](O)[C@H]2O)c1N`, the “activity change, negative = inhibition” value is reported as 12%.
In the case of `NC1[C@H]2CN(c3nc4c(cc3F)c(=O)c(C(=O)O)cn4-c3ccc(F)cc3F)C[C@@H]12` (some centres not stated), the “activity change, negative = inhibition” value is reported as 5.28%.
With `OC[C@H]1O[C@@H](O[C@@H]2[C@@H](CO)O[C@](O)(CO)[C@H]2O)[C@H](O)[C@@H](O)[C@H]1O` the “activity change, negative = inhibition” value was 5.72%.
For `N[C@H](C(=O)O)c1ccc(O)cc1`, the “activity change, negative = inhibition” value was 6.1% [at 23.8 µM].
For `CC1=C(CC(=O)O)c2cc(F)ccc2/C1=C\c1ccc(S(C)=O)cc1` (configuration not stated), the “activity change, negative = inhibition” value was 16.8%.
